# From PubChem BioAssay
# Where “and” joins values, the source holds several entries; their conditions need not be identical. Identical values can stand only once.
# Test: LFS_MB_P medulloblastoma growth inhibition, cell-based, chromothripsis tumors, cisplatin or BGB combos (AID 1671449);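 also: cells exposed for 96 hours; 0% = vehicle DMSO and 100% = killing by high DMSO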
# Details: LFS_MB_P medulloblastoma cells, measured here: combination with cisplatin, at 5 µM, stronger effect = higher value
row,SMILES,inhibition
1,COc1ccccc1S(=O)(=O)Nc1ccc2c(c1)CN(C)C(=O)N2,27.9%
2,Cc1cc(C#N)cc(C)c1Oc1nc(Nc2ccc(C#N)cc2)nc(N)c1Br,-60.9%
3,Nc1ncn(C2OC(CO)C(O)C2O)c(=O)n1 (configuration not stated),15.6%
4,Cc1cc(C)c(Nc2ccnc(Nc3ccc(C#N)cc3)n2)c(C)c1,-40.8%
5,COc1ccc(CC(N)C(=O)NC2C(CO)OC(n3cnc4c(N(C)C)ncnc43)C2O)cc1 (configuration not stated),120% and 124%
6,O=c1ccn(C2OC(CO)C(O)C2O)c(=O)[nH]1 (configuration not stated),-10.3% and -15.6%
7,CC=C1NC(=O)C2CSSCCC=CC(CC(=O)NC(C(C)C)C(=O)N2)OC(=O)C(C(C)C)NC1=O (configuration not stated),118% and 111%
8,CN(C)CC(=O)Nc1ccc2[nH]c(=O)c3ccccc3c2c1,4.17% and -17.8% and -4.6%
9,CC1OC(n2cc(F)c(=O)[nH]c2=O)C(O)C1O (configuration not stated),-27.3%
10,Nc1ccn(C2OC(CO)C(O)C2(F)F)c(=O)n1 (configuration not stated),65.8% and 67.6% and 88%
11,Cc1cn(C2CC(N=[N+]=[N-])C(CO)O2)c(=O)[nH]c1=O (configuration not stated),-32.8% and -21.5%
12,CC(C=CC(=O)NO)=CC(C)C(=O)c1ccc(N(C)C)cc1 (configuration not stated),120%
13,NC(=S)NN=Cc1ncccc1N,-31.8%
14,CC(C)(C#N)c1ccc(N2C(=O)OCc3cnc4ccc(-c5cnc6ccccc6c5)cc4c32)cc1,-27.3%
15,CC1CN(c2c(F)c(N)c3c(=O)c(C(=O)O)cn(C4CC4)c3c2F)CC(C)N1 (configuration not stated),-16.6%
16,CCCCN(Cc1ccc(C(=O)NO)cc1)C(=O)Nc1ccccc1,80.5% and 81.8%
17,O=c1[nH]cnc2c1ncn2C1OC(CO)C(O)C1O (configuration not stated),-32.2% and -50.7%
18,Cc1cc(C=CC#N)cc(C)c1Nc1ccnc(Nc2ccc(C#N)cc2)n1,-38.4%
19,CC(Oc1cc(-c2cnn(C3CCNCC3)c2)cnc1N)c1c(Cl)ccc(F)c1Cl (configuration not stated),-60.7%
20,O=C(O)c1cc2cccc([N+](=O)[O-])c2[nH]1,-50.9%
21,O=c1[nH]c(=O)n(C2CC(O)C(CO)O2)cc1I (configuration not stated),2.43%

# Test: HDN33 neuroblastoma growth inhibition, cell-based, chromothripsis tumors, cisplatin or BGB combos (AID 1671450);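 also: cells exposed to compound for four days; 0% = vehicle DMSO and 100% = cell killing by high DMSO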
# Details: HDN33 neuroblastoma cells, BGB combo, at 5 µM, stronger effect = higher value
row,SMILES,inhibition
1,COc1ccccc1S(=O)(=O)Nc1ccc2c(c1)CN(C)C(=O)N2,10.4%
2,Cc1cc(C#N)cc(C)c1Oc1nc(Nc2ccc(C#N)cc2)nc(N)c1Br,-14.1%
3,Nc1ncn(C2OC(CO)C(O)C2O)c(=O)n1 (configuration not stated),35.3%
4,Cc1cc(C)c(Nc2ccnc(Nc3ccc(C#N)cc3)n2)c(C)c1,15.1%
5,COc1ccc(CC(N)C(=O)NC2C(CO)OC(n3cnc4c(N(C)C)ncnc43)C2O)cc1 (configuration not stated),100% and 99.9%
6,O=c1ccn(C2OC(CO)C(O)C2O)c(=O)[nH]1 (configuration not stated),17.7% and -13.8%
7,CC=C1NC(=O)C2CSSCCC=CC(CC(=O)NC(C(C)C)C(=O)N2)OC(=O)C(C(C)C)NC1=O (configuration not stated),99.8% and 99.9%
8,CN(C)CC(=O)Nc1ccc2[nH]c(=O)c3ccccc3c2c1,7.32% and -6.67% and -9.33%
9,CC1OC(n2cc(F)c(=O)[nH]c2=O)C(O)C1O (configuration not stated),-8.24%
10,Nc1ccn(C2OC(CO)C(O)C2(F)F)c(=O)n1 (configuration not stated),86.4% and 89.9% and 88.8%
11,Cc1cn(C2CC(N=[N+]=[N-])C(CO)O2)c(=O)[nH]c1=O (configuration not stated),-43.8% and -18.1%
12,CC(C=CC(=O)NO)=CC(C)C(=O)c1ccc(N(C)C)cc1 (configuration not stated),99.8%
13,NC(=S)NN=Cc1ncccc1N,85%
14,CC(C)(C#N)c1ccc(N2C(=O)OCc3cnc4ccc(-c5cnc6ccccc6c5)cc4c32)cc1,20.7%
15,CC1CN(c2c(F)c(N)c3c(=O)c(C(=O)O)cn(C4CC4)c3c2F)CC(C)N1 (configuration not stated),12%
16,CCCCN(Cc1ccc(C(=O)NO)cc1)C(=O)Nc1ccccc1,53.8% and 40.9%
17,O=c1[nH]cnc2c1ncn2C1OC(CO)C(O)C1O (configuration not stated),-71.8% and -17.3%
18,Cc1cc(C=CC#N)cc(C)c1Nc1ccnc(Nc2ccc(C#N)cc2)n1,-13%
19,CC(Oc1cc(-c2cnn(C3CCNCC3)c2)cnc1N)c1c(Cl)ccc(F)c1Cl (configuration not stated),54.9%
20,O=C(O)c1cc2cccc([N+](=O)[O-])c2[nH]1,-9.55%
21,O=c1[nH]c(=O)n(C2CC(O)C(CO)O2)cc1I (configuration not stated),9.54%
